Assay outcomes deposited in PubChem by National Center for Advancing Translational Sciences (NCATS).
Sampled rows, rich in hits. Any-hit rate of the full collection: about 5.6%.
VP16 counter – inhibits Gal4-VP16 luciferase reporter, ROR gamma counter-screen. Potency, µM (top dose mostly 53.6 µM), most hits filed as inhibitors. Drosophila S2 Gal4-VP16 UAS-luciferase, luminescence, 20 h. 310,000 compounds, 3.5% hits;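 also: Gal4-VP16 expression switched on by copper sulfate through the metallothionein promoter; nearly all actives have a fitted effect of over 50% in size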
PKM2 act – increases activity of human pyruvate kinase M2; purified PKM2, Kinase-Glo ATP luminescence, activation; response scale: 0% is enzyme alone, no compound; Potency, µM (series often up to 57.5 µM), most hits filed as activators; 260,000 compounds, 0.34% hits; AID 1631; also: nearly all actives have a fitted effect of over 55% in size
Target sequence (P14618 whole entry, looked up): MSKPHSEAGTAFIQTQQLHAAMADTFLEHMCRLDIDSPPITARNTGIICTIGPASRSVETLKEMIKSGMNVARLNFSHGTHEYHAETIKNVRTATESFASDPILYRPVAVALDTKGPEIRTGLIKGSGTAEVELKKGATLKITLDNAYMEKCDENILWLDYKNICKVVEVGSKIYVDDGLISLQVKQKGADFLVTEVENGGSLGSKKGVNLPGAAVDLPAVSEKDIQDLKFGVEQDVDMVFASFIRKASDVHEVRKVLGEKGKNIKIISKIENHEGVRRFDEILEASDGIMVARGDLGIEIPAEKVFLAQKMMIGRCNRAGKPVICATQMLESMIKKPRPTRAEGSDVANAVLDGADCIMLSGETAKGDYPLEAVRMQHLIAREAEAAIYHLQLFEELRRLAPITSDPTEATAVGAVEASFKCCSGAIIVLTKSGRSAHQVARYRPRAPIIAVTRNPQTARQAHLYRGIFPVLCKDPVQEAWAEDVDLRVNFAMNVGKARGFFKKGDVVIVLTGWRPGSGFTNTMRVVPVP
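hPK-M2, >95% pure; 0.1 mM ADP / 0.5 mM PEP final; imidazole pH7.2 buffer w/ 7 mM MgCl2, 50 mM KCl; 1 h RT; Kinase-Glo lum. Intermediate enzyme activity for dual inhibitor/activator qHTS.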
CtBP-E1A blk – inhibitors of CtBP/E1A interaction | AlphaScreen GST-E1A/His-CtBP binding, 1536-well; active compounds read low | activity change, % (test concentration not listed) | 340,000 compounds, 0.49% hits; in the data active = activity change below about -65%; inconclusive = mostly about -30% to -63%
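Steps: dispense buffer (Tris pH 8.0, NaCl 300 mM, TCEP 1 mM, BSA, Tween 20); add 5X protein mix (GST-E1A, His-CtBP, 125 nM each); pin 23 nL compound; 2 h at 37 °C, dark; add 5X beads (50 ug/mL); 1 h; read.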
RORgamma inh – ROR gamma (mouse) transcription inhibition. Drosophila S2 Gal4-RORgamma UAS-luciferase reporter, 20 h. Potency, µM (top dose mostly 53.6 µM), hits mostly inhibitors. 310,000 compounds, 5.4% hits. AID 2551; also: nearly all actives have a fitted effect of over 60% in size
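ROR gamma transcriptional activity was tracked as Gal4-UAS luciferase output in stably transfected Drosophila Schneider cells, with compound added 1 hr before 700 uM copper sulfate induction and a 20 hr ambient-temperature incubation.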
Six1-Eya2 blk – Six1/Eya2 interaction inhibition; AID 651725; activity change, % (no concentration beside the values); AlphaScreen GST-Six1/His-Eya2 binding, biochemical; active compounds read low; 360,000 compounds, 0.56% hits; Q15475+O00167; in the data active = activity change below about -65%; inconclusive = mostly about -30% to -63%
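AlphaScreen luminescence read after one hour at 37 °C in darkness. Pin-transferred compounds met GST-Six1 and His-Eya2 protein (5X stock 250 nM/500 nM) plus glutathione donor and Ni-chelate acceptor beads (5X, 50 ug/mL).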
Each line names hits and unclear results; the compound was inactive in the other large screens. Unless noted, calls follow the shape of the dose curve; as a rule, active = well fitted curve in the direction sought with a large enough effect; inconclusive = small, poorly fitted or top-dose-only effect, or another doubt; inactive = no such curve, though single readings can be large; an effect the other way counts as inactive or inconclusive.

Nc1nc(CN2CCN(Cc3ccccc3)CC2)nc(N2CCCc3ccccc32)n1	RORgamma inh 10µM
O=C(Nc1nc2ccccc2n1CCN1CCOCC1)c1cn(-c2ccccc2)nc1-c1ccccc1	VP16 counter 1.1µM, RORgamma inh 0.63µM
O=C(N/N=C/c1c(O)n(Cc2ccccc2)c(=O)c2ccccc12)c1cccnc1	RORgamma inh 11.2µM
CCOc1ccc(C(=O)Nc2cc(C)on2)cc1	VP16 counter inconclusive, RORgamma inh inconclusive
Cn1nnc(NC(=S)NC(=O)c2cc3ccccc3o2)n1	VP16 counter 6.3µM, RORgamma inh 1.1µM (no result: CtBP-E1A blk)
Cc1cc(C)cc(NC(=O)COC(=O)COc2ccc(N(C)S(=O)(=O)c3cccs3)cc2)c1	none (no result: VP16 counter, PKM2 act, RORgamma inh)
O=C(Nc1cccc([N+](=O)[O-])c1)c1ccc([N+](=O)[O-])o1	none (no result: VP16 counter, PKM2 act, RORgamma inh)
O=C(Nc1ccc(S(=O)(=O)Nc2ncccn2)cc1)c1ccccc1NS(=O)(=O)c1ccc(Cl)cc1	none
N#C/C(=N\O)c1nc2ccccc2[nH]1	none
COc1cc(/C=N/NC(=O)c2cccc([N+](=O)[O-])c2)ccc1OCc1ccc(C)cc1	RORgamma inh 2.5µM
CCCNc1nc2c(c(=O)n(C)c(=O)n2C)n1Cc1cccc(C)c1	VP16 counter 5µM
COc1ccc(-c2nc3c(c4c2C[C@H](c2ccccc2)OC4)CN(C(=O)NCc2ccco2)CC3)c(C)c1	none (no result: VP16 counter, CtBP-E1A blk, RORgamma inh, Six1-Eya2 blk)
COc1ccc2sc(N(CCCN(C)C)C(=O)c3ccc(S(=O)(=O)N4CCc5ccccc5C4)cc3)nc2c1	none (no result: VP16 counter, PKM2 act, RORgamma inh)
Cc1cccc(C(=O)NC(=S)NNC(=O)Cc2ccccc2)c1	RORgamma inh 10µM
COc1ccccc1NC(=O)CC(=O)CSc1nnc(-c2ccc(C)cc2)n1-c1ccccc1	VP16 counter 10µM, RORgamma inh 7.1µM
COc1ccc(/C=N/Nc2nc(=O)[nH]nc2C)cc1[N+](=O)[O-]	none
CCn1ccnc1CN(C)Cc1cn(-c2cc(C)ccc2C)nc1-c1ccccc1	PKM2 act inconclusive
CCN(C(=O)COC(=O)/C=C/c1cnc2ccccc2n1)c1ccccc1	none
Cc1nc(NC(=O)c2cc3ccccc3o2)sc1C	VP16 counter inconclusive, RORgamma inh 10µM
Cc1cnc(NC(=O)c2cc3ccccc3o2)s1	VP16 counter 13µM, RORgamma inh 6.3µM
O=C(Nc1ccc(O)c(-c2nc3ccccc3o2)c1)C1(c2ccccc2)CCCC1	VP16 counter 8.9µM, RORgamma inh 5.6µM
CCOC(=O)c1c(C)[nH]c(N=Nc2ccc(C)cc2C)c1C	none
CC(C)c1nnc(NC(=O)CCS(=O)(=O)c2nc(-c3cccs3)cc(C(F)(F)F)n2)s1	VP16 counter 1.58µM, RORgamma inh 1.78µM
Cc1ccc(C)n1CCN1CCN(C(=O)CC#N)CC1	none
Cn1c(=O)c2c(nc(NCC3CCCO3)n2Cc2ccccc2)n(C)c1=O (stereo not drawn)	RORgamma inh inconclusive
S=C(Nc1ccccc1Cl)NC1CC2CCCC(C1)N2C1CC1 (stereo not drawn)	RORgamma inh 11µM (no result: CtBP-E1A blk)
Nc1cc(C(F)(F)F)ccc1OCC1CCCO1 (stereo not drawn)	none
COc1ccc(/C=N/Nc2nc(Nc3ccccc3)nc(N3CCCCC3)n2)cc1OC	none
O=C(Nc1ccccc1)[C@@H]1[C@@H]2C(=O)N(c3ccc(F)cc3)C(=O)[C@@H]2[C@H]2C=CC=NN21	VP16 counter inconclusive, PKM2 act 8.9µM, RORgamma inh inconclusive
CN1CCN(C(=S)c2cn(CCOc3ccccc3F)c3ccccc23)CC1	RORgamma inh 14µM, Six1-Eya2 blk inconclusive
COc1ccc(C)cc1NC(=O)CN1C(=O)COc2ccc(S(=O)(=O)N3CCC(C)CC3)cc21	none (no result: PKM2 act)
Cc1ccc(OCCNC(=O)c2ccccc2F)cc1	VP16 counter inconclusive (no result: PKM2 act)
Cc1cc(C)nc(N/N=C/c2cc(C)n(CC(F)(F)F)c2C)n1	VP16 counter inconclusive, RORgamma inh 8.9µM (no result: CtBP-E1A blk)
NC(=O)c1ccccc1NC(=O)Nc1ccc(F)c(Cl)c1	none (no result: CtBP-E1A blk)
O=C(CN1CCN(S(=O)(=O)c2ccc(Br)cc2)CC1)N/N=C/c1cccnc1	none
O=C(CN1C(=O)c2ccc([N+](=O)[O-])cc2C1=O)Nc1ccccc1N1CCCC1	none (no result: VP16 counter, PKM2 act, RORgamma inh)
Cc1cccc(-n2c(SCC(=O)Nc3ccc4c(c3)OCO4)nnc2-c2ccoc2C)c1	VP16 counter inconclusive, RORgamma inh 2µM
O=C(COc1ccc(Cl)cc1)c1ccc(O)cc1O	VP16 counter 1.4µM, RORgamma inh 0.16µM
Cc1cc(C)nc(N/N=C/c2ccco2)n1	none
CCN(Cc1nc2ccccc2c(=O)[nH]1)C(=O)c1cc2c(s1)CCCCC2	none (no result: VP16 counter, PKM2 act, RORgamma inh)
COc1ccc(CCN(Cc2nc3ccccc3c(=O)[nH]2)C(=O)c2ccco2)cc1	VP16 counter inconclusive, PKM2 act inconclusive, RORgamma inh 12.6µM
COc1ccccc1CNC(=O)COC(=O)C1CCN(S(=O)(=O)c2ccc(C)c(C)c2)CC1	none (no result: VP16 counter, PKM2 act, RORgamma inh)
O=C1CC(c2ccccc2)c2cc(O)ccc2O1 (stereo not drawn)	RORgamma inh 11µM
COC(=O)c1ccc2nc(-c3ccc(S(C)(=O)=O)cc3)cn2c1	none
CCn1c(=O)n(CCOC)c(=O)c2c3c(sc21)CCCC3	none
Cc1cccc(-n2c(=S)[nH]c3sc4c(c3c2=O)CCc2ccccc2-4)c1	VP16 counter 1.4µM, RORgamma inh 0.35µM
CCNc1nc(NCC)nc(N/N=C/c2ccc(Br)cc2)n1	RORgamma inh 17.8µM
Cc1cccc(C(=O)NNC(=O)c2cccc(C)c2)c1	none
Fc1cccc2sc(Nc3nc4ccccc4s3)nc12	VP16 counter 7.08µM, RORgamma inh 4.47µM
COCCNC(=O)C1CCCN(C(=O)c2cccnc2Oc2ccccc2)CC1 (stereo not drawn)	none (no result: VP16 counter, PKM2 act, RORgamma inh)
CCOC(=O)N1CCN(c2ccncc2S(=O)(=O)N2CCCCC2)CC1	none
Cc1cccc(NC(=O)Oc2ccc(Cl)c3cccnc23)c1	CtBP-E1A blk inconclusive, Six1-Eya2 blk -91.9 (no result: VP16 counter, PKM2 act, RORgamma inh)
NC(=S)N/N=C/c1coc2c(ccc3ccccc32)c1=O	VP16 counter 7.9µM, RORgamma inh 5.6µM
C[C@H]1O[C@@H](O[C@H]2[C@@H](O)C[C@H](O[C@H]3[C@@H](O)C[C@H](O[C@H]4CC[C@@]5(C)[C@H](CC[C@@H]6[C@@H]5C[C@@H](O)[C@]5(C)[C@@H](C7=CC(=O)OC7)CC[C@]65O)C4)O[C@@H]3C)O[C@@H]2C)C[C@H](O)[C@@H]1O	RORgamma inh 1.6µM
Cc1cc(C)c(C#N)c(Nc2ccccc2Cl)n1	none
O=C(N/N=C/c1cccc2ccccc12)c1cccnc1	none (no result: PKM2 act)
Cc1ccccc1NC(=O)NCc1ccccn1	none (no result: VP16 counter, PKM2 act, RORgamma inh)
CCCCN=C1NN=C(c2ccc3c(c2)OCCO3)CS1	VP16 counter 7.9µM, RORgamma inh 4.5µM
CCCCC(=O)N/N=C/c1ccc(Sc2cccc3cccnc23)o1	VP16 counter 11µM, CtBP-E1A blk -88, RORgamma inh 5.6µM, Six1-Eya2 blk -80
